Results as given in PMC5540273 (PLoS ONE, 2017).
Read-outs that look alike come from different tables or passages of the source.

Key:
CDKL5 = settings: concentration: 1 μM, replicates: in singlicate; n = 1
CHEK1 = settings: concentration: 1 μM, replicates: in singlicate; n = 1
CHEK2 = settings: concentration: 1 μM, replicates: in singlicate; n = 1
CIT = settings: concentration: 1 μM, replicates: in singlicate; n = 1
CLK1 = settings: concentration: 1 μM, replicates: in singlicate; n = 1
CLK2 = settings: concentration: 1 μM, replicates: in singlicate; n = 1
CLK3 = settings: concentration: 1 μM, replicates: in singlicate; n = 1
CLK4 = settings: concentration: 1 μM, replicates: in singlicate; n = 1
CSF1R-autoinhibited = settings: concentration: 1 μM, replicates: in singlicate; n = 1
CSF1R = settings: concentration: 1 μM, replicates: in singlicate; n = 1
CSK = settings: concentration: 1 μM, replicates: in singlicate; n = 1
CSNK1A1L = settings: concentration: 1 μM, replicates: in singlicate; n = 1
CSNK1A1 = settings: concentration: 1 μM, replicates: in singlicate; n = 1
CSNK1D = settings: concentration: 1 μM, replicates: in singlicate; n = 1
CSNK1E = settings: concentration: 1 μM, replicates: in singlicate; n = 1
CSNK1G1 = settings: concentration: 1 μM, replicates: in singlicate; n = 1
CSNK1G2 = settings: concentration: 1 μM, replicates: in singlicate; n = 1
CSNK1G3 = settings: concentration: 1 μM, replicates: in singlicate; n = 1
CSNK2A1 = settings: n = 1
CSNK2A2 = settings: n = 1
[1] = concentration: 1 μM, replicates: in singlicate
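Further: KINOMEscan kinase panel screen.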

## CS(=O)(=O)Cc1ccc(Nc2nccc(-c3c(-c4cccc(NC(=O)C5CCCCC5)c4)nn4ncccc34)n2)cc1 [GSK350559]
CDKL5
  %Inh: 33%
CHEK1
  %Inh: 12%
CHEK2
  %Inh: 0%
CIT
  %Inh: 10%
CLK1
  %Inh: 10%
CLK2
  %Inh: 10%
CLK3
  %Inh: 24%
CLK4
  %Inh: 0%
CSF1R-autoinhibited
  %Inh: 35%
CSF1R
  %Inh: 79%
CSK
  %Inh: 10%
CSNK1A1L
  %Inh: 0%
CSNK1A1
  %Inh: 7%
CSNK1D
  %Inh: 0%
CSNK1E
  %Inh: 20%
CSNK1G1
  %Inh: 2%
CSNK1G2
  %Inh: 5%
CSNK1G3
  %Inh: 4%
CSNK2A1; 1 µM
  %Inh: 17%
CSNK2A2; 1 µM
  %Inh: 1%

## Cc1nccc(-c2c(-c3ccc(F)cc3)ncn2CCCN2CCOCC2)n1.Cl [SB-282975]
CDKL5
  %Inh: 0%
CHEK1
  %Inh: 7%
CHEK2
  %Inh: 14%
CIT
  %Inh: 21%
CLK1
  %Inh: 21%
CLK2
  %Inh: 5%
CLK3
  %Inh: 18%
CLK4
  %Inh: 0%
CSF1R-autoinhibited
  %Inh: 0%
CSF1R
  %Inh: 0%
CSK
  %Inh: 0%
CSNK1A1L
  %Inh: 21%
CSNK1A1
  %Inh: 51%
CSNK1D
  %Inh: 95.6%
CSNK1E
  %Inh: 88%
CSNK1G1
  %Inh: 4%
CSNK1G2
  %Inh: 6%
CSNK1G3
  %Inh: 2%
CSNK2A1; [1]
  %Inh: 1%
CSNK2A2; [1]
  %Inh: 9%

## COC(=O)c1cccc(NC(=O)NC2CCN(c3ccnc(Nc4ccc(F)cc4)n3)C2)c1 (centres unmarked) [GSK1379725]
CDKL5
  %Inh: 7%
CHEK1
  %Inh: 0%
CHEK2
  %Inh: 0%
CIT
  %Inh: 12%
CLK1
  %Inh: 10%
CLK2
  %Inh: 0%
CLK3
  %Inh: 0%
CLK4
  %Inh: 10%
CSF1R-autoinhibited
  %Inh: 0%
CSF1R
  %Inh: 2%
CSK
  %Inh: 0%
CSNK1A1L
  %Inh: 3%
CSNK1A1
  %Inh: 0%
CSNK1D
  %Inh: 21%
CSNK1E
  %Inh: 7%
CSNK1G1
  %Inh: 0%
CSNK1G2
  %Inh: 0%
CSNK1G3
  %Inh: 9%
CSNK2A1; [1]
  %Inh: 0%
CSNK2A2; [1]
  %Inh: 0%

## CN1c2ccc(-c3ccc(C(N)=O)cc3)cc2-c2[nH]ncc2S1(=O)=O
CDKL5
  %Inh: 0%
CHEK1
  %Inh: 0%
CHEK2
  %Inh: 49%
CIT
  %Inh: 0%
CLK1
  %Inh: 25%
CLK2
  %Inh: 70%
CLK3
  %Inh: 0%
CLK4
  %Inh: 15%
CSF1R-autoinhibited
  %Inh: 17%
CSF1R
  %Inh: 0%
CSK
  %Inh: 0%
CSNK1A1L
  %Inh: 0%
CSNK1A1
  %Inh: 3%
CSNK1D
  %Inh: 1%
CSNK1E
  %Inh: 1%
CSNK1G1
  %Inh: 0%
CSNK1G2
  %Inh: 0%
CSNK1G3
  %Inh: 0%
CSNK2A1; [1]
  %Inh: 0%
CSNK2A2; [1]
  %Inh: 1%

## COc1ccc(Nc2nccc(-c3ccc(NC(=O)c4cc5cc(F)ccc5[nH]4)cc3)n2)cc1 [GSK1229496]
CDKL5
  %Inh: 0%
CHEK1
  %Inh: 100%
CHEK2
  %Inh: 26%
CIT
  %Inh: 0%
CLK1
  %Inh: 5%
CLK2
  %Inh: 0%
CLK3
  %Inh: 19%
CLK4
  %Inh: 18%
CSF1R-autoinhibited
  %Inh: 15%
CSF1R
  %Inh: 0%
CSK
  %Inh: 0%
CSNK1A1L
  %Inh: 0%
CSNK1A1
  %Inh: 0%
CSNK1D
  %Inh: 0%
CSNK1E
  %Inh: 21%
CSNK1G1
  %Inh: 0%
CSNK1G2
  %Inh: 0%
CSNK1G3
  %Inh: 17%
CSNK2A1; [1]
  %Inh: 0%
CSNK2A2; [1]
  %Inh: 0%

## Nc1cccc(-c2ccc3c(N)n[nH]c3c2)n1 [GSK2192730]
CDKL5
  %Inh: 4%
CHEK1
  %Inh: 0%
CHEK2
  %Inh: 13%
CIT
  %Inh: 17%
CLK1
  %Inh: 28%
CLK2
  %Inh: 18%
CLK3
  %Inh: 0%
CLK4
  %Inh: 0%
CSF1R-autoinhibited
  %Inh: 0%
CSF1R
  %Inh: 14%
CSK
  %Inh: 15%
CSNK1A1L
  %Inh: 0%
CSNK1A1
  %Inh: 77%
CSNK1D
  %Inh: 0%
CSNK1E
  %Inh: 39%
CSNK1G1
  %Inh: 4%
CSNK1G2
  %Inh: 0%
CSNK1G3
  %Inh: 19%
CSNK2A1; [1]
  %Inh: 27%
CSNK2A2; [1]
  %Inh: 42%

## CS(=O)(=O)CCNCc1nc(-c2ccc3ncnc(Nc4ccc(OCc5ccccc5)c(Cl)c4)c3c2)cs1.Cl [GW582764]
CDKL5
  %Inh: 0%
CHEK1
  %Inh: 100%
CHEK2
  %Inh: 30%
CIT
  %Inh: 38%
CLK1
  %Inh: 22%
CLK2
  %Inh: 0%
CLK3
  %Inh: 0%
CLK4
  %Inh: 6%
CSF1R-autoinhibited
  %Inh: 48%
CSF1R
  %Inh: 3%
CSK
  %Inh: 0%
CSNK1A1L
  %Inh: 9%
CSNK1A1
  %Inh: 0%
CSNK1D
  %Inh: 10%
CSNK1E
  %Inh: 15%
CSNK1G1
  %Inh: 0%
CSNK1G2
  %Inh: 0%
CSNK1G3
  %Inh: 13%
CSNK2A1; [1]
  %Inh: 0%
CSNK2A2; [1]
  %Inh: 0%

## CS(=O)(=O)CCNCc1nc(-c2ccc3ncnc(Nc4ccc5c(cnn5Cc5ccccc5)c4)c3c2)cs1.Cl.Cl [GW569716]
CDKL5
  %Inh: 14%
CHEK1
  %Inh: 0%
CHEK2
  %Inh: 57%
CIT
  %Inh: 34%
CLK1
  %Inh: 24%
CLK2
  %Inh: 0%
CLK3
  %Inh: 1%
CLK4
  %Inh: 5%
CSF1R-autoinhibited
  %Inh: 39%
CSF1R
  %Inh: 0%
CSK
  %Inh: 0%
CSNK1A1L
  %Inh: 0%
CSNK1A1
  %Inh: 0%
CSNK1D
  %Inh: 2%
CSNK1E
  %Inh: 21%
CSNK1G1
  %Inh: 1%
CSNK1G2
  %Inh: 0%
CSNK1G3
  %Inh: 3%
CSNK2A1; [1]
  %Inh: 0%
CSNK2A2; [1]
  %Inh: 37%

## CSc1ccc(-c2nc3n(c2-c2ccncc2)CCC3)cc1 [SKF-105561]
CDKL5
  %Inh: 6%
CHEK1
  %Inh: 0%
CHEK2
  %Inh: 0%
CIT
  %Inh: 11%
CLK1
  %Inh: 5%
CLK2
  %Inh: 0%
CLK3
  %Inh: 13%
CLK4
  %Inh: 3%
CSF1R-autoinhibited
  %Inh: 3%
CSF1R
  %Inh: 40%
CSK
  %Inh: 0%
CSNK1A1L
  %Inh: 5%
CSNK1A1
  %Inh: 5%
CSNK1D
  %Inh: 6%
CSNK1E
  %Inh: 7%
CSNK1G1
  %Inh: 0%
CSNK1G2
  %Inh: 0%
CSNK1G3
  %Inh: 1%
CSNK2A1; [1]
  %Inh: 8%
CSNK2A2; [1]
  %Inh: 0%

## COc1ccc(-c2coc3ccc(-c4nnc(C)o4)cc23)cc1
CDKL5
  %Inh: 51%
CHEK1
  %Inh: 0%
CHEK2
  %Inh: 13%
CIT
  %Inh: 16%
CLK1
  %Inh: 3%
CLK2
  %Inh: 22%
CLK3
  %Inh: 0%
CLK4
  %Inh: 27%
CSF1R-autoinhibited
  %Inh: 7%
CSF1R
  %Inh: 9%
CSK
  %Inh: 0%
CSNK1A1L
  %Inh: 0%
CSNK1A1
  %Inh: 0%
CSNK1D
  %Inh: 0%
CSNK1E
  %Inh: 0%
CSNK1G1
  %Inh: 4%
CSNK1G2
  %Inh: 1%
CSNK1G3
  %Inh: 0%
CSNK2A1; [1]
  %Inh: 0%
CSNK2A2; [1]
  %Inh: 15%
